PubChem BioAssay
Calls of active or inactive are those of the source.

Assays:
[1] = test system: Human papillomavirus type 1a protein E7 (residues 44-93); experiment: HPV1a E7 fragment binders on microarrays, primary screen, biochemical, small-molecule microarray, residues 44-93, 635 nm fluorescence (AID 1108); details: small-molecule microarray binding, fluorescence 635 nm; higher = more signal;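 note: E7 fragment applied at 1 µg/mL in TBST for 1 h at 4 C; score combines spot fluorescence with its signal to noise ratio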
[2] = modulators of HCV replicon luciferase signal, primary screen, HCV replication inhibitor project, Huh7 cells, luciferase reporter (AID 1109); details: 48 h, higher = more signal;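 note: huh7 hepatoma cells harbouring a luciferase neomycin HCV replicon reporter; luciferase luminescence as measure of HCV replicon replication; test concentration not given here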
[3] = target: Left-right determination factor 2 (Homo sapiens) (UniProt O00292); experiment: LEFTY2 binders on small-molecule microarrays, primary screen, biochemical, small-molecule microarray, 635 nm fluorescence scan (AID 1110); details: LEFTY2 binding, higher = more signal
[4] = target: Calmodulin-1 (Homo sapiens) (UniProt P0DP23); experiment: CALM1 binders on microarrays, EGTA buffer, profiling panel, biochemical, small-molecule microarray, Cy5-labelled CALM1 (AID 1111); details: Cy5-CALM1 binding fluorescence, higher = more signal;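 note: labelled calmodulin applied in Tris saline Tween buffer holding calcium plus EGTA and DTT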
[5] = target: Calmodulin-1 (Homo sapiens) (UniProt P0DP23); experiment: calcium-bound CALM1 binders on microarrays, profiling panel, artefact control for SMM control-protein annotation, biochemical, small-molecule microarray, Cy5-labelled CALM1, plus calcium (AID 1112); details: Cy5-CALM1 binding fluorescence, higher = more signal;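 note: score merges spot fluorescence with signal to noise from triplicate slides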
[6] = small-molecule microarray binders of probe aWnt5a, primary screen, biochemical, biotinylated probe, 635/667 nm fluorescence (AID 1113); details: higher = more signal;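 note: score merges 667 nm fluorescence intensity with signal-to-noise per printed feature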
[7] = small-molecule microarray binders of probe aShh, primary screen, biochemical, biotinylated probe, 635/667 nm fluorescence (AID 1114); details: higher = more signal;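 note: probe is biotin-labelled aShh protein from a stem cell growth factor screen; measures binding of labelled protein to compounds printed on the slide; score merges feature fluorescence at 667 nm with signal-to-noise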
[8] = small-molecule microarray binders of probe aNog, primary screen, biochemical, biotinylated probe, 635/667 nm fluorescence (AID 1115); details: higher = more signal;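 note: probe is biotinylated aNog protein used at 0.15 µg/mL for 1 h at 4 C; z-score combines 667 nm fluorescence of each spot with its signal to noise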
[9] = target: Torsin-1A-interacting protein 1 (Homo sapiens) (UniProt Q5JTV8); experiment: LAP1 binders from COS7 cell lysate, primary screen, small-molecule microarray, 635/667 nm fluorescence (AID 1116); details: COS7-hLAP1 lysate binding, 635 nm fluorescence, higher = more signal
[10] = target: Alpha-bungarotoxin (Bungarus multicinctus) (UniProt P60615); experiment: alpha-bungarotoxin binders on microarray, profiling panel, artefact control for SMM control protein annotation, biochemical, small-molecule microarray, Alexa647 label, 635/667 nm fluorescence (AID 1117); details: alpha-BTX-A647 binding fluorescence, higher = more signal
[11] = target: Albumin (Bos taurus) (UniProt P02769); experiment: bovine serum albumin binders on microarray, profiling panel, artefact control for SMM control protein annotation, biochemical, small-molecule microarray, Alexa647 label, 635/667 nm fluorescence (AID 1118); details: BSA-A647 binding, fluorescence 635 nm, higher = more signal;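 note: score merges 667 nm emission intensity and signal-to-noise per printed compound spot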
[12] = small-molecule microarray binders of probe aXIP, primary screen, biochemical, NeuroSMM set, 635/667 nm fluorescence (AID 1119); details: higher = more signal, called active from +8 up or from −8 down;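 note: probe is the protein aXip251-270 applied at 1 µg/mL to compound-printed slides; binding of probe to printed compounds measured as 667 nm fluorescence plus signal to noise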
[13] = small-molecule binders of probe aNOTCH3, primary screen, biochemical, small-molecule microarray, 635/667 nm fluorescence (AID 1120); details: higher = more signal;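 note: probe is a biotin-tagged antibody raised against NOTCH3 rather than NOTCH3 protein; score merges spot fluorescence near 667 nm with spot signal to noise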
[14] = small-molecule binders of probe aNOTCH2, primary screen, biochemical, small-molecule microarray, 635/667 nm fluorescence (AID 1121); details: higher = more signal;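 note: score merges feature fluorescence read at 667 nm with its signal to noise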
[15] = target: Carbonic anhydrase 2 (Homo sapiens) (UniProt P00918); experiment: CAII small-molecule binders, profiling panel, biochemical, small-molecule microarray, Alexa647-labelled CAII (AID 1122); details: CAII-A647 binding fluorescence, higher = more signal
[16] = COS7 lysate on small-molecule microarray, probe aHis, 635 nm (AID 1123); details: COS7 cell lysate, fluorescence, higher = more signal;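 note: z-score combines 667nm fluorescence intensity with signal-to-noise per printed compound spot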
[17] = compound binding in COS7 lysate, probe aLAP1, primary screen, cell lysate, small-molecule microarray (AID 1124); details: probe aLAP1, fluorescence, higher = more signal;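 note: lysate comes from COS7 cells expressing LAP1 and is applied at 0.3 µg/mL; score merges spot fluorescence near 667 nm with signal-to-noise over triplicate slides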
[18] = test system: Sam68 (KHDRBS1); experiment: Sam68 small-molecule binders, primary screen, biochemical, small-molecule microarray, 635 nm fluorescence (AID 1125); details: small-molecule microarray binding, higher = more signal;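 note: score merges 667 nm channel intensity with signal to noise over triplicate slides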
[19] = test system: Chordin-like protein 2 (CHRDL2); experiment: CHRDL2 small-molecule binders, primary screen, biochemical, small-molecule microarray, 635 nm fluorescence (AID 1126); details: small-molecule microarray binding, fluorescence 635 nm; higher = more signal;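 note: printed compound slides probed with Chrdl2 protein at 4 µg/mL for 1 h at 4 C; score merges 667 nm emission intensity with signal to noise over three replicate slides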
[20] = target: Concanavalin-A (Canavalia ensiformis) (UniProt P02866); experiment: ConA small-molecule binders, primary screen, artefact control for SMM control protein annotation, biochemical, small-molecule microarray, Alexa647 label, 635 nm (AID 1127); details: ConA-A647 binding fluorescence, higher = more signal;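 note: z combines 667 nm emission intensity with signal-to-noise across three replicate slides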
Chain of Concanavalin-A (Canavalia ensiformis) (P02866 whole entry, looked up): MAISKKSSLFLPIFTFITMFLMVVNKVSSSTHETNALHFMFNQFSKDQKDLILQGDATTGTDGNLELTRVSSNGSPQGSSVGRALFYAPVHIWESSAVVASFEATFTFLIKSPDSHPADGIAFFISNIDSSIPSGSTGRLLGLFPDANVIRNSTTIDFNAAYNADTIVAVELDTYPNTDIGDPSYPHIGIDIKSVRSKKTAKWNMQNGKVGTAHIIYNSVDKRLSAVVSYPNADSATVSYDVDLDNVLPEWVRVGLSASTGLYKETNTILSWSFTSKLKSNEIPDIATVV

Chain of Albumin (Bos taurus) (P02769 whole entry, looked up): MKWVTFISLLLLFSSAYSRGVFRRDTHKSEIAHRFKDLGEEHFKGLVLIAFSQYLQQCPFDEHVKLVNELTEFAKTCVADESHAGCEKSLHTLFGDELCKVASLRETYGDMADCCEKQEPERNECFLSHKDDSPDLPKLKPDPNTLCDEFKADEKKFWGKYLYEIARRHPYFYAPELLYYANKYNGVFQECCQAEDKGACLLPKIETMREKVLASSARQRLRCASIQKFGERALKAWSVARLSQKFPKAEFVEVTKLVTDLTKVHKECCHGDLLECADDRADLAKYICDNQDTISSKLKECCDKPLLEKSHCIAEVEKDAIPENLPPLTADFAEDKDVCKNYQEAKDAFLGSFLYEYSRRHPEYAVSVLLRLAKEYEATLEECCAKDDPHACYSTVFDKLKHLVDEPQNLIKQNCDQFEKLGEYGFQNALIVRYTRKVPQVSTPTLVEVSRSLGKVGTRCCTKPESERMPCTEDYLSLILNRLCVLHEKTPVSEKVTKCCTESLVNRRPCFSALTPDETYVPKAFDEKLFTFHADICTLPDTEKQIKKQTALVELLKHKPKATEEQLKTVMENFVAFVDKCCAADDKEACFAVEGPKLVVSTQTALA
Chain of Left-right determination factor 2 (Homo sapiens) (O00292 whole entry, looked up): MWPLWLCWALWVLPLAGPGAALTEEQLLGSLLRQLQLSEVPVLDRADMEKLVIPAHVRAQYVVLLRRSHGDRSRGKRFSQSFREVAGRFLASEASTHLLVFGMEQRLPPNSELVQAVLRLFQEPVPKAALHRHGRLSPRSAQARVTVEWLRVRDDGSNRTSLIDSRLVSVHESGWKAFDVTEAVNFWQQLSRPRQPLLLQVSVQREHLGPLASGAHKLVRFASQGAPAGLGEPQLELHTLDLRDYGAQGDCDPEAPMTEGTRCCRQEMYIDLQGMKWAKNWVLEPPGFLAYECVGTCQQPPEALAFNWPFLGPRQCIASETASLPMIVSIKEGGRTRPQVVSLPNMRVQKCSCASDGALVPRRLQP
Chain of Alpha-bungarotoxin (Bungarus multicinctus) (P60615 whole entry, looked up): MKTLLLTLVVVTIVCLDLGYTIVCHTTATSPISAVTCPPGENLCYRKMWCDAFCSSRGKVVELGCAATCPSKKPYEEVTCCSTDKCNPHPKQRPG
Chain of Torsin-1A-interacting protein 1 (Homo sapiens) (Q5JTV8 whole entry, looked up): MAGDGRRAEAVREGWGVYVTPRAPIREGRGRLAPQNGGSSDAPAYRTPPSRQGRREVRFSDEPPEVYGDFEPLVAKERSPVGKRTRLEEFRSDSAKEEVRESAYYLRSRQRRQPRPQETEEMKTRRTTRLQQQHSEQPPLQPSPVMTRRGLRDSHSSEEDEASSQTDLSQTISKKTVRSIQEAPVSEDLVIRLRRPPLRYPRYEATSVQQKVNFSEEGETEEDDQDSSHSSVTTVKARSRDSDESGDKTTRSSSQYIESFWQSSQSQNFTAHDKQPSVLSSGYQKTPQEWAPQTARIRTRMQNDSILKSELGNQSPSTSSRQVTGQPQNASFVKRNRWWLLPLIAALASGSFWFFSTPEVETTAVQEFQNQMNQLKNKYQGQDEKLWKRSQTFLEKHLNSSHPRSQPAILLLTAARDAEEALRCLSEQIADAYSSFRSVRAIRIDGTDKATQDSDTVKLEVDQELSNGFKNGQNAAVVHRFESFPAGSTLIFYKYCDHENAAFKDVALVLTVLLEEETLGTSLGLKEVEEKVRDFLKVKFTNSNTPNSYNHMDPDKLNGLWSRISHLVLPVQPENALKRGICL

Row | Compound | composite z-score [1] | z-score [2] | composite z-score [3] | composite z-score [4] | composite z-score [5] | composite z-score [6] | composite z-score [7] | composite z-score [8] | composite z-score [9] | composite z-score [10] | composite z-score [11] | composite Z-score [12] | composite z-score [13] | composite z-score [14] | composite z-score [15] | composite z-score [16] | composite z-score [17] | composite z-score [18] | composite z-score [19] | composite z-score [20]
1 | O=C1CCCC2OC12C(O)CCc1ccccc1 (stereo not given) | -0.118 | -0.862 | 0.585 | -0.429 | -0.552 | 0.0516 | -0.206 | -0.175 | 0.0788 | 0.176 | -0.0592 | 0.319 (inactive) | -0.0581 | -0.185 | -0.22 | -0.324 | -0.2 | 0.17 | 0.594 | 0.594
2 | CO[C@@H]1COC(=O)[C@@H]2CCCN2C(=O)[C@@H](C)COC(=O)[C@H](COCc2ccccc2)NC(=O)CC=C[C@H]1C | 0.929 | 0.323 | 0.39 | -0.142 | -0.713 | -0.0748 | 0.0941 | -0.111 | 0.142 | 0.199 | 0.0307 | -0.413 (inactive) | -0.059 | -0.147 | 0.12 | 1.35 | -0.0015 | 0.813 | 0.611 | 0.379
3 | CC(CCC(=O)OC[C@H]1O[C@H](C#Cc2ccccc2)C=C[C@@H]1Oc1ccc(C)cc1)=NOC[C@@H](O)[C@H]1O[C@@H]2OC(C)(C)O[C@@H]2[C@H]1O | -0.263 | -1.13 | -0.15 | -0.873 | 0.0923 | -0.18 | -0.439 | -0.118 | 0.416 | -0.469 | -0.326 | -0.404 (inactive) | -0.2 | -0.187 | -0.023 | -0.282 | 0.137 | 0.14 | -0.532 | -0.614
4 | CN(C)C(=O)[C@@]1(Cc2ccccc2)N=C(c2ccc(OCCCO)cc2)O[C@H]1c1ccccc1CN=[N+]=[N-] | 1.1 | -2.14 | -0.068 | 2.47 | 1.26 | 0.313 | 0.64 | -0.18 | 2.95 | 2.62 | 0.968 | 1.29 (inactive) | 0.329 | 0.319 | 0.587 | 2.49 | 0.797 | 1.29 | -0.25 | 1.14
5 | COCCNC(=O)OCC1CCCC2(CC(OC(=O)NCCc3ccc(F)cc3)CC(CCC(=O)N[C@@H](C)C(=O)OC)O2)O1 (stereo not given in full) | 1.37 | -0.376 | 1.02 | -0.104 | -0.685 | -0.0643 | -0.0035 | -0.0827 | 0.0096 | 0.429 | 0.456 | -0.126 (inactive) | 0.0228 | -0.144 | 0.245 | 0.292 | -0.0037 | 1.3 | 0.581 | 0.769
6 | CCCC=C(CCC)[C@@H](NC(=O)c1ccc(-c2ccccc2)cc1)c1ccc(C(=O)OC)cc1 | 1.38 | -0.552 | -0.394 | 1.84 | 1.31 | 0.194 | 0.0195 | 1.25 | 0.421 | 0.93 | 0.127 | 0.0503 (inactive) | 0.197 | 0.0382 | 0.185 | 2.41 | -0.075 | 1.26 | -0.955 | 0.724
7 | CC(C)(C)N1C(=O)[C@H]2[C@H]3[C@H](O)[C@H](O)CC(=NO[C@@H]4O[C@H](CO)[C@@H](O)[C@H](O)[C@H]4O)[C@@H]3CC[C@H]2C1=O | 0.964 | -0.105 | 0.761 | -0.448 | -1.36 | -0.0115 | 0.111 | -0.0144 | 0 | 1.28 | -0.524 | 0.406 (inactive) | -0.059 | -0.154 | 0.361 | 0.741 | 0.649 | 1.24 | 1.07 | 0.0237
8 | CO[C@@H]1COC(=O)CCC[C@@H](C)[C@H](OC)COC(=O)[C@H](Cc2ccccc2)NC(=O)CC=C[C@H]1C | -1.68 | -1.48 | 0.714 | -1.16 | -1.81 | -0.197 | 0.194 | 0.0596 | -0.405 | -0.0864 | -0.603 | 0.274 (inactive) | -0.16 | -0.175 | -0.571 | -1.42 | -0.34 | -1.56 | 1.39 | -1.21
9 | CC(CCN1CCCCc2nc(C)c(C)cc21)=NOC(C)CN1CCCCc2nc(C)c(C)cc21 (stereo not given) | 1.41 | -2.95 | 1.45 | 0.447 | -0.788 | -0.096 | -0.0709 | -0.0762 | 0.201 | 1.23 | 0.845 | 0.833 (inactive) | 0.284 | -0.0131 | 0.503 | 1.12 | 0.858 | 1.3 | 1.25 | 0.898
10 | O=C1[C@H]2[C@H]3[C@H](O)[C@H](O)CC(=NO[C@@H]4O[C@H](CO)[C@@H](O)[C@H](O)[C@H]4O)[C@H]3CC[C@H]2C(=O)N1Cc1ccc2c(c1)OCO2 | 1.44 | -0.594 | -0.515 | -0.603 | -0.329 | -0.115 | -0.397 | 0.0327 | 0.441 | 1.02 | 0.861 | -0.161 (inactive) | -0.0984 | -0.106 | 0.173 | 1.42 | 0.0185 | 0.89 | -0.575 | 0.619
11 | O[C@@H](Cc1ccccc1)[C@H]1C2C=CCCC(c3ccccc3)=C2CN1Cc1cccc(Cl)c1 (stereo not given in full) | 0.921 | -2.27 | 0.286 | -0.118 | -0.264 | -0.157 | -0.0243 | 0.14 | 0.464 | 0.475 | -0.158 | 0.257 (inactive) | -0.027 | -0.0746 | 0.371 | 0.981 | 0.466 | 1.31 | 0.441 | 0.235
12 | CCCC[C@H]1OB(O)C[C@H]2C1=C(C)C[C@H]1C(=O)N(C)C(=O)[C@H]12 | 0.736 | -0.686 | 0.654 | -0.0405 | 0.06 | -0.0462 | -0.243 | 0.322 | -0.368 | 0.27 | 0.748 | 0.506 (inactive) | 0.16 | -0.117 | 0.328 | 0.326 | 0.308 | 1.08 | 0.311 | 0.321
13 | CC(C)NC(=O)[C@@H]1c2ccccc2C(=O)N(CC23CC4CC(CC(C4)C2)C3)[C@H]1c1ccc(CO)cc1 | 1.36 | -1.67 | 0.606 | 0.324 | -0.291 | -0.0835 | 0.439 | -0.338 | 0.774 | 0.812 | 0.283 | -0.178 (inactive) | 0.106 | -0.125 | 0.25 | 1.65 | 0.397 | 1.3 | 0.533 | 1.08
14 | CCOC(=O)CCN1C(=O)[C@H]2[C@H]3[C@H](O)[C@H](O)CC(=O)[C@H]3CC[C@H]2C1=O | 0.182 | -1.07 | 0.412 | 0.0492 | -0.375 | -0.201 | -0.229 | -0.201 | 0.619 | 0.0323 | 0.132 | 0.466 (inactive) | 0.0282 | -0.0986 | -0.214 | 0.197 | -0.386 | 0.321 | 0.454 | 0.528
